AC50 data for one compound are collected here from PubChem BioAssay AID2284162 (EPA ToxCast).

Activity calls are given as the source filed them. The calls were made as follows: active = hit-call score of the fitted dose curve at least 0.9, where 1 is the maximum; inactive = score below 0.9.

For the assay, the target named is human Histamine Receptor H1, HRH1 (gene 3269) (UniProt P35367). The assay can be described thus: ERF_FR_GPCR_hHRH1: Eurofins (ERF) G Protein-Coupled Receptor (GPCR) Radioligand Binding LeadHunter Assay for human Histamine Receptor H1 Antagonism, conducted at France lab site. The method, then: ERF_FR_GPCR_hHRH1 is a biochemical, single-readout assay that uses extracted gene-proteins in a cell-free assay. Measurements were taken 1 hour after chemical dosing in a 96-well plate. See H1 Human Histamine GPCR Binding (Antagonist Radioligand) Assay, Cerep.ERF_FR_GPCR_hHRH1 is an assay component calculated from the ERF_FR_GPCR_hHRH1 assay. It is designed to measure radioligand binding using a type of binding reporter as detected by scintillation counting with radiometry technology.Data from the assay component ERF_FR_GPCR_hHRH1 was analyzed at the assay endpoint, ERF_FR_GPCR_hHRH1, in the positive analysis fitting direction relative to DMSO as the negative control and baseline of activity. Using a type of binding reporter, loss-of-signal activity can be used to understand changes in binding as they relate to gene HRH1. To generalize the intended target to other relatable targets, this assay endpoint is annotated to the gpcr intended target family, where the subfamily is histamine.
human Histamine Receptor H1, HRH1 (gene 3269), sequence (P35367 whole entry, looked up): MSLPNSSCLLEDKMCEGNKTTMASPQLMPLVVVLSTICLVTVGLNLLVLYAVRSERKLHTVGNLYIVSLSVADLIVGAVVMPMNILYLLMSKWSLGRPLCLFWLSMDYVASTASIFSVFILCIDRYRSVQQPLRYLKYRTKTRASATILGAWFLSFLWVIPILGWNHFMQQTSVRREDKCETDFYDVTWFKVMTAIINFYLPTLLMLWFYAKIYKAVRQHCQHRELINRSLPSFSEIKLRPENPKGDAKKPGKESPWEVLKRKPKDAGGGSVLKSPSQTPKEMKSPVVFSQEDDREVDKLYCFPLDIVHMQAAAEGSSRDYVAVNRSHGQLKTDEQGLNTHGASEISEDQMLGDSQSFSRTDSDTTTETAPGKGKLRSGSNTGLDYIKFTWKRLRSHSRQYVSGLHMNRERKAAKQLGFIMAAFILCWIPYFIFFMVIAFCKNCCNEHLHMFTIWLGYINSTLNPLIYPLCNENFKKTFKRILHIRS
Human cells are incubated for 60 minutes at room temprature with [3H]pyrilamine ligand (1 nM) and Pyrilamine as control inhibitor. Test Sample Requirements: Minimum for 1) Screen: 60 ul of 10 mM stock -OR- 1 mg (pre-weighed) for 10 uM final testing. 2) Dose Response: 90 ul of 10 mM stock -OR- 1 mg (pre-weighed) for a top concentration at 10 uM.
A word on the AC50: it is the concentration at which the activity in the assay is half-maximal. Consider `O=C(/C=C/c1ccc(O)cc1)CC(=O)/C=C/c1ccc(O)cc1`, for which the AC50 was 1.46 µM (active).
